Columns and labels:
Assay in all cases: PBM binding z-score (relative to random genomic background probes); higher = stronger binding; sequences stand for … in GC…GCGATTGACAGCGTAGAATGAAGG
[1] = system: FXR:RXRa (NR concentration 270 nM, RXRa partner concentration 90 nM)
Method in brief: (§1)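 Random background probes are the reference for binding z-scores. These scores derive from regression-normalized fluorescence on custom Agilent 4×180K protein-binding microarrays incubated 1 h with ligand-free nuclear receptor dimers. Binding was detected with antibodies against each partner (one per run).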

[2] = system: LXRa:RXRa (NR concentration 270 nM, RXRa partner concentration 90 nM)
Method in brief: as §1

[3] = system: LXRa homodimer (NR concentration 270 nM)
Method in brief: as §1

[4] = system: LXRb:RXRa (NR concentration 270 nM, RXRa partner concentration 90 nM)
Method in brief: as §1

[5] = system: LXRb homodimer (NR concentration 270 nM)
Method in brief: as §1

[6] = system: PPARa:RXRa (NR concentration 270 nM, RXRa partner concentration 90 nM)
Method in brief: as §1

[7] = system: PPARg:RXRa (NR concentration 180 nM, RXRa partner concentration 90 nM)
Method in brief: as §1

[8] = system: PPARg:RXRa 270nM:90nM, anti-RXR (NR concentration 270 nM, RXRa partner concentration 90 nM)
Method in brief: as §1

[9] = system: PPARg:RXRa 30nM:10nM, anti-RXR (NR concentration 30 nM, RXRa partner concentration 10 nM)
Method in brief: as §1

[10] = system: PPARg:RXRa 90nM:30nM, anti-RXR (NR concentration 90 nM, RXRa partner concentration 30 nM)
Method in brief: as §1

Sequence	PBM binding z-score [1]	PBM binding z-score [2]	PBM binding z-score [3]	PBM binding z-score [4]	PBM binding z-score [5]	PBM binding z-score [6]	PBM binding z-score [7]	PBM binding z-score [8]	PBM binding z-score [9]	PBM binding z-score [10]
CCTAGTTGGTCAGGAGGTCACACGCCGGATATGA	3.62	3.32	1.92	3.15	0.554	4.05	3.59	3.92	1.69	2.84
CAAACTAAGTCAAGGTCAAAGTCGGTTTGTGCCA	4.9	5.29	5.4	4.15	1.52	4.7	2.82	3.64	1.62	2.78
CCTAGTAGGTCAGGAGGTCACACACCGGATATGA	5.48	4.97	2.62	4.41	0.811	5.81	9.01	7.34	6.14	7.5
TCTTCTAGATCAATAGAGGTTAAGAAAGTGCGCT	0.907	3.4	0.664	1.92	0.831	1.9	0.156	2	3.32	2.76
CTCAAAAGGTCGTGCTCAGGTGAGTATACCAAAC	5.46	4.03	0.165	3.42	0.129	4.98	3.14	3.85	0.896	2.75
AGAACGAGGGCAGGCTGAGTTGATAGCAGAGTAG	-0.312	-0.562	-0.661	-0.676	-1.05	0.187	0.64	0.432	-0.189	-0.155
TCTGCTAGGTCAATGATGGTCAGCTAATCTGCTA	2.48	2.82	-0.0629	1.38	-0.0652	2.69	1.53	2.35	1.77	2.05
CCAGACAGGTGAGAAGGTAACTGAGCCTCGATTA	-0.0558	-0.104	-0.12	-0.102	-0.691	0.592	0.397	0.61	-0.11	0.193
TTACCAAGGTGAAAGGTCGTCGATGCACGCCTTG	3.2	3.29	0.0373	2.77	-0.541	5.6	9.29	8.47	7.23	9
CGTCCAAGGCCAAAGGTCAGTGAAGAGATGACGG	4.06	3.48	0.794	3.05	-0.142	5.2	7.29	6.97	5.65	7.26
CGTCAAAGTTCAATGTAACGTAACAGAAAGCAGC	6.08	5.08	3.29	3.5	1.74	4.08	3.65	4.35	1.83	3.34
GCTTACGGGTCAGAGGTTATAGCATGAATAGAAT	5.2	3.46	0.404	3.77	0.261	5.92	9.08	7.82	6.2	8.57
CCCACTGGGCCAAGGTCATTGATCAGTCAAAGCA	3.13	2.95	1.44	2.57	-0.562	3.8	4.07	4.12	1.57	3.3
TCATAGAGGTAAACAGGTGAAAGTCCGTAAGTTA	0.648	0.794	-0.178	0.62	-0.997	2.14	1.65	2.55	2.8	2.68
ACAGACAGGTCAGTGAAGGTAACTCAGCTGGACG	2.55	1.83	-0.374	1.07	-0.266	2.47	1.18	1.05	-0.166	0.444
TCATATCGGTAAAAGGTGAAAGTCGGTGTGGTAA	1.65	1.77	0.323	1.52	0.181	4.23	6.69	6.91	6.64	7.74
CGAACTAGGACATTGACAGGACAGTGAATAGTAA	-0.0957	-0.0769	0.0961	-0.38	-0.79	0.451	0.933	0.247	0.384	0.344
CCGACTGGGGCACAAAGGTTACCATACCATCCGG	0.682	0.574	0.127	1.44	-1.09	3.24	4.16	5.34	2.72	5.14
GCTAGTCGGTCAGTAAAAGGTCACACACCGGTCG	4.06	4.97	5.34	4.32	0.747	4.67	3.19	4.83	2.43	4.01

Sequence	PBM binding z-score [1]	PBM binding z-score [2]	PBM binding z-score [3]	PBM binding z-score [4]	PBM binding z-score [5]	PBM binding z-score [6]	PBM binding z-score [7]	PBM binding z-score [8]	PBM binding z-score [9]	PBM binding z-score [10]
ATATGTAGGTTACATCCGGGTCATTCGGGCTATG	2.27	4.61	1.71	2.96	1.11	4.42	5.83	5.08	2.18	4.17
CCGACGGGGGCATAAGGTTACCATAAGCCAGCCC	3.27	4.13	0.249	4.27	3.6	3.87	2.48	3.54	1.17	2.82
AGTGAAAGTTCATCTAGGTAACGTAAGATATGCT	5.95	5.92	5.06	3.56	1.86	4.52	5.39	5.5	2.65	4.84
TCATTTAGGTAAATGCTAGGTGAAAGTCCGATCT	0.568	0.673	0.0938	0.395	0.604	1.41	0.312	1.97	3.57	2.65
ATCGAAAGGTCGAACGTGAGTATACCCACCCGAA	4.36	3.99	0.856	3.32	1.01	4.39	2.81	2.76	1.14	2.12
AATACAGGGTCACTAGGCGAGAGTAGGTACGAAT	6.08	4.92	1.02	3.94	1.26	5.66	7.02	6.14	2.65	4.89
GGAACGAGGGCAAGTTGATAGCAGAGTTTGATGG	1.07	0.522	-0.269	0.278	-0.586	1.74	1.19	1.03	-0.0238	0.39
CCAGACAGGTGAAAGTTAACTCAGTCTGGTACGC	-0.0765	0.237	-0.419	0.191	-0.617	2.21	2.62	4.15	1.99	3.83
TGAATGAGGTTATAAGATCAGGGATCGTTGCAAA	1.25	1.28	-0.202	0.676	-0.353	2.81	1.56	2.12	0.946	1.28
GCTTACGGGTCAAAGATTATAGCATGAATAGAAT	5.74	3.66	-0.0414	3.8	0.557	5.34	6.3	6.09	3.92	5.77
ATATGTAGGTTATCGGGTCATTAAGTTTGCGCAT	3	2.85	1.77	2.95	1.02	5	7.09	6.08	3.81	5.71
CGAACTGGGTCATTGACAGGACAGTGAATAGTAA	3.16	1.97	0.288	1.86	-0.438	4.39	6.77	5.84	2.72	5.44
ACTATTAGTTGAGACAAGGGCAACCGATAGGTTG	0.264	-0.00254	-0.143	-0.136	0.202	0.0106	0.795	0.412	0.214	0.411
TTACCAAGGTGAGCTGAGATCGTTGATCCAACTC	-0.243	-0.689	-0.907	-0.704	-1.18	0.12	-0.0237	0.4	-0.0278	0.278
CCTGCTAGGTCCATGGTCAGCTAAAGCAGCTCGC	-0.648	-0.658	-0.744	-0.958	-0.563	-0.447	-0.772	-0.287	-1.2	-0.648
GCTTGTAGATTAAGGTTAAGAAAGACTAAGCTAA	0.292	0.89	-0.399	0.611	-0.832	1.32	0.216	0.627	-0.258	0.49
AGAATGAGGTTACCAAAGATCAGGAAAACGCTTG	1.7	6.01	-0.322	3.66	-0.00832	3.51	2.7	2.54	0.962	2.01
CCGACTCGGGCAAAGGTTACCATACTCAGTACGA	1.22	1.83	-0.0865	1.94	-0.792	4.45	8.25	8.33	7.28	9.75
GCGACTGGGGCAAAGCAGGTTATCATAAGGTTGG	0.502	0.29	-0.027	0.318	-0.831	1.41	1.29	1.17	-0.476	0.229
